These results are taken from the supplement of paper PMC6279402.

The structures appear in SMILES notation. Where a name gives a salt, the structure may show the parent alone. ± gives the standard deviation of the averaged measurements.

The first experiment relates to A549. The experiment in a line: relative viability (normalised to negative control = 1, bortezomib = 0) (fraction); higher = less cytotoxic. To be noted: inflammatory serum-free RHB-A with cytokines + LPS; 5 d + 24 h CellTiter-Blue; compound 30 nM; GSK126 pretreatment: none (vehicle). (Alamar Blue is a resazurin reagent that responds to reducing activity.)
In the case of `S=P(N1CC1)(N1CC1)N1CC1` [Thiotepa], the relative viability was 0.949 ± 0.017.
Take `COc1cc2c(Oc3ccc4[nH]c(C)cc4c3F)ncnc2cc1OCCCN1CCCC1` [Cediranib(AZD2171)]: the relative viability amounted to 0.968 ± 0.019.
Still for that read-out and setting: the figure for `Cc1ccc(-n2nc(C(C)(C)C)cc2NC(=O)Nc2ccc(OCCN3CCOCC3)c3ccccc23)cc1` is 0.937 ± 0.18; for `NC(=O)c1ccc(N(C(N)=O)c2c(F)cccc2F)nc1-c1ccc(F)cc1F` it is 0.873 ± 0.059.
The same measure, in the same setting: for `N#C/C(=C/c1ccc(O)c(O)c1)C(=O)NCc1ccccc1` [AG-490; Tyrphostin AG 490] the value was 0.861 ± 0.1; for `Cc1nc(Nc2ncc(C(=O)Nc3c(C)cccc3Cl)s2)cc(N2CCN(CCO)CC2)n1` [Dasatinib], 0.882 ± 0.093; for `C#Cc1cccc(Nc2ncnc3cc(OCCOC)c(OCCOC)cc23)c1`, 0.823 ± 0.12.
Same read-out and setting: for `O=C(NOC[C@H](O)CO)c1ccc(F)c(F)c1Nc1ccc(I)cc1F` the value was 0.291 ± 0.011.
As for `CCc1cccc(CC)c1NC(=O)N1Cc2[nH]nc(NC(=O)c3ccc(N4CCN(C)CC4)cc3)c2C1`, the relative viability worked out at 0.91 ± 0.12.
In the case of `CCN1CCN(Cc2ccc(-c3cc4c(N[C@H](C)c5ccccc5)ncnc4[nH]3)cc2)CC1`, the relative viability was 0.693 ± 0.028.
Same read-out and setting: for `CN(C)c1nc(N(C)C)nc(N(C)C)n1` [Altretamine] the value was 0.87 ± 0.045.

Staying with this experiment, now noted: inflammatory serum-free RHB-A with cytokines + LPS; 5 d + 24 h CellTiter-Blue; compound 300 nM; GSK126 pretreatment: 5 uM GSK126.
Take `CN(C)c1ccc(-c2nc3ncc(Cl)c(N4CCN(CC(=O)Nc5nccs5)CC4)c3[nH]2)cc1`: the relative viability was 1.1 ± 0.097.
On to `COc1cc2/c(=N/c3ccc(Br)cc3F)nc[nH]c2cc1OCC1CCN(C)CC1` [Vandetanib], for which the relative viability was determined as 0.742 ± 0.12.
Take `O=NN(CCCl)C(=O)NCCCl` [Carmustine]: the relative viability came out at 0.894 ± 0.046.
Turning to `N#CCNC(=O)c1ccc(-c2ccnc(Nc3ccc(N4CCOCC4)cc3)n2)cc1`, the relative viability is 1.22 ± 0.083.
Regarding `O=C(Nc1cccc(Cl)c1)Nc1ncc(CCNc2ncnc3ccsc23)s1` [SNS-314 Mesylate], the relative viability was determined as 0.689 ± 0.16.
Same read-out and setting: the figure for `O=c1c(O)c(-c2ccc(O)c(O)c2)oc2cc(O)cc(O)c12` [QUERCETIN; Quercetin(Sophoretin); Quercetin dihydrate] is 0.961 ± 0.11.
For `COc1ccc2c3n(c(=NC(=O)c4cccnc4)nc2c1OC)CCN3`, the relative viability was determined as 0.578 ± 0.14.
Same read-out and setting: the figure for `CN(Cc1cnc2nc(N)nc(N)c2n1)c1ccc(C(=O)N[C@@H](CCC(=O)O)C(=O)O)cc1` [Methotrexate hydrate; Methotrexate] is 0.797 ± 0.17.
For `Cc1nc(NC(=O)N2CCC[C@H]2C(N)=O)sc1-c1csc(C(C)(C)C)n1`, the relative viability is 0.704 ± 0.044.
On the same count and under the same terms, the figure for `O=C(NC[C@H](O)CO)c1ccncc1Nc1ccc(I)cc1F` is 0.126 ± 0.019; for `O=C1CCC(N2C(=O)c3ccccc3C2=O)C(=O)N1` (configuration not stated) it is 0.865 ± 0.06; for `CC(C)Cn1cnc2c(N)nc3ccccc3c21` [Imiquimod] it is 0.863 ± 0.059.
On the same count and under the same terms, for `Cc1cc(Nc2cc(CN3CCOCC3)c3nc(C)c(Cc4ccc(Cl)cc4F)n3n2)n[nH]1` the value was 1.24 ± 0.078.
With `CS(=O)(=O)N1CCN(Cc2cc3nc(-c4cccc5[nH]ncc45)nc(N4CCOCC4)c3s2)CC1`, the relative viability was determined as 0.339 ± 0.066.
Same read-out and setting: for `O=C1c2c(O)ccc(O)c2C(=O)c2c(NCCNCCO)ccc(NCCNCCO)c21` [Mitoxantrone; Mitoxantrone dihydrochloride] the value was 0.148 ± 0.013; for `C[C@@H]1CCN(C(=O)CC#N)C[C@@H]1N(C)c1ncnc2[nH]ccc12`, 1.31 ± 0.067; for `COc1cc2c(N3CCN(C(=O)Nc4ccc(OC(C)C)cc4)CC3)ncnc2cc1OCCCN1CCCCC1` [Tandutinib (MLN518)], 0.829 ± 0.075.
On the same count and under the same terms, the figure for `FC(F)(F)c1ccc(/C=C/c2nc(COc3ccc(CCCCn4ccnn4)cc3)co2)cc1` [Mubritinib (TAK 165)] is 0.561 ± 0.081.
`NC(=O)NO` [Hydroxyurea]: the relative viability was found to be 1.09 ± 0.071.
Still for that read-out and setting: for `Cn1nnc2c(C(N)=O)ncn2c1=O` [Temozolomide] the value was 0.828 ± 0.067; for `CN1CC[C@H](c2c(O)cc(O)c3c(=O)cc(-c4ccccc4Cl)oc23)[C@H](O)C1` [Flavopiridol hydrochloride], 0.00358 ± 0.0037; for `CNC(=O)c1ccc(C)c(-n2c(C)cc(OCc3ccc(F)cc3F)c(Br)c2=O)c1`, 1.29 ± 0.13.
The same measure, in the same setting: the figure for `CCS(=O)(=O)c1cccc(-c2cc(C(=O)NC3CCN(C)CC3)c(C)c3[nH]c4ncc(C)cc4c23)c1` is 0.553 ± 0.083; for `Nc1nc2[nH]cc(CCc3ccc(C(=O)N[C@@H](CCC(=O)O)C(=O)O)cc3)c2c(=O)[nH]1` [Pemetrexed; Pemetrexed Disodium] it is 0.829 ± 0.1.
As to `CCOc1cc2ncc(C#N)c(Nc3ccc(OCc4ccccn4)c(Cl)c3)c2cc1NC(=O)/C=C/CN(C)C` [Neratinib], the relative viability was 0.196 ± 0.014.
As to `NC1(c2ccc(-c3nc4ccn5c(=O)[nH]nc5c4cc3-c3ccccc3)cc2)CCC1`, the relative viability is 0.387 ± 0.011.
